Among all 420,000 compounds or so, about 64,000 (15%) were called active. Another 27% or so got no clear call; they are omitted. Only a sample is shown. Unmarked numbers belong to inactive results. Calls follow the shape of the dose curve; as a rule, active = well fitted inhibition curve with a large enough effect; inconclusive = small, poorly fitted or top-dose-only effect; inactive = flat fitted curve, though single readings scatter.
Assay: qHTS for Inhibitors of human tyrosyl-DNA phosphodiesterase 1 (TDP1): qHTS in cells in absence of CPT; also: nearly all actives have a fitted effect of over 55% in size
Conditions: DT40 Tdp1-/- hTDP1 cells, no CPT, ATP luminescence, 48 h; activity change, negative = growth inhibition: at 46.2 µM (top of the series)
In short: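 Luminescent ATP content (CellTiter-Glo) served as the growth readout. Knockout chicken DT40 cells expressing human TDP1 were exposed to compounds without camptothecin for a minimum 48 hr at 37 °C.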
% is scaled to controls: 0 for no effect and ±100 for the full control effect; potency is read from the fitted curve at half-maximal effect.

| Structure (SMILES) | activity change, negative = growth inhibition [%] | Potency |
| --- | --- | --- |
| CCCCNS(=O)(=O)CCNCc1ccccc1OC | -5.2 | – |
| O=C(Nc1ccc2c(c1)OCO2)C1CC1(Cl)Cl (stereo not given) | -18.3 | – |
| CC(C)(C)NC(=O)CSc1nc(-c2ccc(F)cc2)cc(C(F)(F)F)n1 | – | 18.4 µM (active) |
| Cc1ccc(S(=O)(=O)N2CCC(N3CCCCCC3)CC2)cc1 | -12.8 | – |
| CCCc1nc(-c2ccccc2O)n(-c2ccccc2)n1 | -28.1 | – |
| CCN1CCC2(CC1)N=C(c1ccc(F)cc1)C(=S)N2C(=O)c1ccc(C)cc1 | – | 5.8 µM (active) |
| NS(=O)(=O)c1ccc(CCNC(=O)Nc2ccc(Cl)cc2)cc1 | -22.3 | – |
| COc1cccc(OC)c1C(=O)NC(=S)NCc1ccco1 | -16.1 | – |
| CCc1ccccc1NC(=O)c1ccc(F)c(S(=O)(=O)NC2CCCCCC2)c1 | -7.92 | – |
| COc1ccc(-c2nc3sc(CCNC(=O)C(C)(C)C)c(C)n3n2)cc1 | – | 23.1 µM (active) |
| CN(Cc1ccccc1)C(=O)COC(=O)/C=C/c1ccc2c(c1)OCO2 | 5.6 | – |
| CC(/C=N/NC(=O)c1cc(-c2ccc3ccccc3c2)n[nH]1)=C\c1ccco1 | – | 23.1 µM (active) |
| O=C1NC(Cc2ccccc2)c2nc3ccc(Br)cc3c(=O)n2-c2cc3ccccc3cc21 (stereo not given) | – | 7.31 µM (active) |
| Cc1ccc(CCN2CC(C(=O)O)CC2=O)cc1 (stereo not given) | 0.404 | – |
| CC1(C(=O)NS(=O)(=O)c2cccc(OC(F)F)c2)CCN1C(=O)C1CC1 (stereo not given) | 2.72 | – |
| CN(C(=O)COC(=O)c1nc(Cl)ccc1Cl)C1CCS(=O)(=O)C1 (stereo not given) | 8.66 | – |
| O=C1c2ccccc2S(=O)(=O)N1CC(O)Cn1c2ccccc2c2ccccc21 (stereo not given) | -9.56 | – |
| CCCOC(=O)c1ccc(N2C(=O)c3ccccc3C2=O)cc1 | 7.66 | – |
| COC(=O)c1c(OCc2ccc(F)cc2)cc(=O)n2c1CCN(Cc1ccc3cccnc3c1)CC2 | -16.2 | – |
| COc1cc2ccccc2cc1C(=O)Nc1ccc(S(=O)(=O)Nc2cc(C)on2)cc1 | -5 | – |
| COc1ccc(S(=O)(=O)N2CCCC2CNC(=O)C(=O)NC2CC2)cc1 (stereo not given) | 11.9 | – |
| O=C(NC1CCCCC1)c1cc(C2CC2)on1 | 15.4 | – |
| CN(C)c1cccc2ccccc12 | -21.3 | – |
| O=C(O)Cn1c(Cc2ccccc2)nc2ccccc21 | 4.87 | – |
| CCC(C)(C(=O)NC1CCCC1)N(C(=O)CNC(C)=O)c1ccc(C)cc1 (stereo not given) | -23 | – |

| Structure (SMILES) | activity change, negative = growth inhibition [%] | Potency |
| --- | --- | --- |
| CCS(=O)(=O)Nc1cc(C(=O)OC)ccc1C(=O)OC | -15.2 | – |
| Cc1nn(C(C)C(=O)N2CCOCC2)c(=O)c2nn(-c3ccccc3)c(C)c12 (stereo not given) | 10.9 | – |
| CCOC(=O)CSc1nc2c(c(=O)n(C)c(=O)n2C)n1Cc1ccccc1F | -23.5 | – |
| Cc1ccc(C(=O)NNC(=O)c2ccc3c(c2)OCCO3)cc1 | 20.7 | – |
| CC(C)(C)Nc1c(N)c(=O)oc2ccccc12 | -10.6 | – |
| COc1ccc(C(=O)COC(=O)Cn2cnc3c2c(=O)n(C)c(=O)n3C)c(OC)c1 | 5.14 | – |
| CS(=O)(=O)N1CCN(C(=O)CSc2ccccc2)CC1 | -5.6 | – |
| CN1CCN(S(=O)(=O)c2ccc(NC(=S)NC(=O)C3CC3)cc2)CC1 | -7.98 | – |
| CCCN(CC(=O)Nc1ccc(OC)c(OC)c1)CC(=O)Nc1ccc(F)c(F)c1F | -8.97 | – |
| COc1ccc(N2C(=O)C(O)C2c2ccc(C)cc2)cc1 (stereo not given) | -27 | – |
| CC(=O)c1cccc(NC(=O)CN2C(=O)c3cccnc3Oc3ccc(Cl)cc32)c1 | – | 13 µM (active) |
| CC(=O)c1cccc(NC(=O)c2ccncc2)c1 | -20.5 | – |
| O=C(CCc1nnc2ccc(NCCCN3CCCC3=O)nn12)NCc1ccccc1Cl | -18.4 | – |
| Cn1c(=O)c2c(nc(SCCNS(=O)(=O)c3ccccc3)n2C)n(C)c1=O | -27.8 | – |
| CS(=O)(=O)N(CC(=O)N1CCN(Cc2ccc3c(c2)OCO3)CC1)c1ccc2c(c1)OCO2 | -25.9 | – |
| COc1ccc(C(CNC(=O)c2ccc(S(=O)(=O)Nc3ccccc3F)cc2)N(C)C)cc1 (stereo not given) | 0.312 | – |
| NC(=O)c1c(NC(=O)c2ccccc2)sc2c1CCCC2 | -1.15 | – |
| Cc1ccc2[nH]cc(CCNC(=O)c3ccc([N+](=O)[O-])cc3)c2c1 | -27.6 | – |
| COc1ccc(F)cc1S(=O)(=O)Nc1ccc2c(c1)OCO2 | -6.78 | – |
| Cc1ccc(S(=O)(=O)Nc2ccc3ncccc3c2)cc1 | – | 9.2 µM (active) |
| O=C(CCN1C(=O)c2ccccc2C1=O)Nc1cccc(F)c1 | 17.3 | – |
| CCC1=Nc2cc(C(=O)NCCCN3CCOCC3)ccc2Sc2ccc(Br)cc21 | – | 3.66 µM (active) |
| CCOc1cc(C2C(C(=O)Nc3ccc(OC)cc3)=C(C)Nc3nc(SC)nn32)ccc1O (stereo not given) | – | inactive |
| CC12CCC(C(=O)N3CCN(c4ncccn4)CC3)(c3nc4ccccc4nc31)C2(C)C (stereo not given) | – | 23.1 µM (active) |
| CCOC(=O)CN/C=C(\C#N)c1ccc(F)cc1 | 8.78 | – |

| Structure (SMILES) | activity change, negative = growth inhibition [%] | Potency |
| --- | --- | --- |
| O=C(COc1ccc(Cl)cc1)Nc1ccc2oc(=O)ccc2c1 | -12.1 | – |
| COc1ccc(NC(=O)CSCc2ccc([N+](=O)[O-])cc2)cc1OC | – | inactive |
| CCOC(=O)[C@]12CCCC=C1N(CCC1=CCCCC1)C(=O)[C@H](CC(=O)N1CCOCC1)C2 | – | 16.4 µM (active) |
| COc1ccccc1OCc1nnc(SCC(N)=O)n1-c1ccccc1 | -2.24 | – |
| CC1CCN(c2ccc(C(=O)Nc3nnc(C4CC4)s3)cc2[N+](=O)[O-])CC1 | -21.5 | – |
| COc1ccccc1C1C(C(N)=O)=C(C)Nc2nc(CCCO)nn21 (stereo not given) | -29.3 | – |
| CC(=O)Nc1cccc(C(=O)OCC(=O)Nc2nnc(-c3ccccc3)o2)c1 | 1.04 | – |
| COc1cc(=O)n2c(c1C(=O)NC(C)c1ccco1)CCN(Cc1cc(C)cc(C)c1)CC2 (stereo not given) | -11.3 | – |
| O=C(NCCS(=O)(=O)NCc1ccc(F)cc1)c1ccccc1 | -11.1 | – |
| COc1ccc(CC(=O)Nc2c3c(nn2-c2cccc(Cl)c2)CS(=O)C3)cc1 (stereo not given) | -24.1 | – |
| Cc1ccccc1-c1nnn(CC(=O)c2ccc(S(=O)(=O)N3CCCC3)cc2)n1 | -26.4 | – |
| O=c1cc(COc2cccc(C(F)(F)F)c2)nc2sc3c(n12)CCCC3 | -5.11 | – |
| CN1CCC2(CC1)NC(=O)NC2=O | -11.8 | – |
| COc1ccc(NC(=O)C2Cc3c(-c4ccc5c(c4)OCO5)ccnc3O2)cn1 (stereo not given) | – | 4.61 µM (active) |
| Cc1cccc(C)c1NC(=O)C1(N(C(=O)c2ccccn2)c2ccc(O)cc2)CCCCC1 | 3.63 | – |
| COc1cccc(CN2CCNC(=O)C2CC(=O)N(C)CCc2ccccn2)c1 (stereo not given) | 5.47 | – |
| CCCCCCCCc1c(O)nc(-n2[nH]c(C)c(CCO)c2=O)[nH]c1=O | -8.48 | – |
| O=C(Nc1nnc(C2CC2)s1)c1ccccn1 | – | 16.4 µM (active) |
| CC(C)c1ccc(NC(=O)NC2CCCCC2)cc1 | – | 20.6 µM (active) |
| O=C(Nc1ccccc1)OCc1cc(-c2ccc(Cl)cc2)on1 | -8.65 | – |
| Cc1cc(C)cc(NC(=O)CSCc2cnn(-c3ccccc3)c2-n2cccc2)c1 | – | 10.3 µM (active) |
| COC(=O)[C@@]1(Sc2ccc(C)cc2)CC(=O)N(c2cccc(SC)c2)[C@@H]1c1ccccc1 | -80.6 | – |
| c1cnc(N2CCN(c3ccc4ccccc4n3)CC2)nc1 | – | 18.4 µM (active) |
| CC(=O)Nc1ccc(NS(=O)(=O)c2cc(C)sc2C)cc1 | -18.7 | – |
| CCCc1nc2scc(-c3ccc(C)cc3)c2c(=O)n1N | – | 18.4 µM (active) |

| Structure (SMILES) | activity change, negative = growth inhibition [%] | Potency |
| --- | --- | --- |
| Cc1n[nH]c(=O)c2c1nnn2Cc1ccc(F)cc1 | 17.2 | – |
| CC(C)(O)C1=C[N+](=O)CC=C1 | -3.03 | – |
| COC1=CC(=O)OC(c2ccc(OC)cc2)C1 (stereo not given) | 2.03 | – |
| CC1(c2nnc(Cc3ccccc3)o2)CC(c2ccccc2F)=NO1 (stereo not given) | -8.07 | – |
| CC(C)C(c1nnnn1C1CCCC1)N1CCN(c2ccccc2F)CC1 (stereo not given) | – | 18.4 µM (active) |
| Cc1ccccc1Nc1scc(-c2ccc(Br)cc2)[n+]1-c1ccccc1C | – | 29.1 µM (active) |
| COc1ccc(NC(=O)Cn2ncn3c(cc4ccccc43)c2=O)c(OC)c1OC | -14.5 | – |
| O=C1CC(Cc2ccc(Cl)cc2)C(=O)N1c1cc(Cl)ccn1 (stereo not given) | 5.45 | – |
| CC(=O)O[C@H]1CC[C@@]2(C)[C@@H](CC[C@@H]3[C@@H]2CC[C@]2(C)[C@@H](C(C)(C)O)C[C@@H]32)C1 | -13.8 | – |
| Cc1ccc(-c2c(N)nc3ncccn23)cc1 | 6.62 | – |
| COc1ccc(CCNc2nc(C)cc(C)n2)cc1OC | 0.652 | – |
| CC(NS(=O)(=O)c1ccc(Br)cc1)C(=O)NCC1CCCO1 (stereo not given) | 2.85 | – |
| CCN1CCN(CCCNC(=O)c2cnn(-c3ccc(C)cc3C)c2C2CCN(C(=O)OC(C)(C)C)CC2)CC1 | – | 20.6 µM (active) |
| Cc1cc(C(=O)NCCc2ccc(Cl)cc2)c(C)o1 | -17.5 | – |
| CCOC(=O)c1[nH]cnc1C(=O)Nc1ccccc1C | -3.94 | – |
| Cc1cccc(-c2noc(-c3ccc(F)cc3)n2)c1 | 1.15 | – |
| CCOc1cc2[nH]c(=S)n(Cc3ccc(C(=O)NCCOC)cc3)c(=O)c2cc1OCC | -12.9 | – |
| CCn1c2c(c(=O)n3ncc(C(=O)N4CCN(c5ccccc5)CC4)c13)CN(Cc1ccc(OC)cc1)CC2 | – | 16.4 µM (active) |
| CCOc1ccc(CCNC(=O)COC(=O)CCS(=O)(=O)c2ccc(C)cc2)cc1OCC | -8.89 | – |
| CCN(CC)c1nc(C#N)nc(OC)n1 | -20.1 | – |
| COc1cc2c(cc1OC)C(C(=O)Nc1cc(C)c(OC)c(C)c1)CC(=O)N2 (stereo not given) | -8.04 | – |
| O=C(NCc1ccc(Cl)cc1)c1ccc2c(c1)nnn2C1CCCC1 | -27.9 | – |
| Cc1cccc(NC(=O)C2CCN(S(=O)(=O)c3c(C)noc3/C=C/c3ccco3)CC2)c1 | – | 20.6 µM (active) |
| Cc1c(CCC(=O)O)c(=O)oc2cc(OCc3ccc(Br)cc3)ccc12 | 17 | – |
| CC(C)OCCCNC(=S)N1CCC(C(=O)c2ccc3c(c2)OCCO3)CC1 | – | 14.6 µM (active) |

Source: PubChem BioAssay AID686978 (National Center for Advancing Translational Sciences (NCATS), 2013)
